Inconclusive results are not listed. Where a call stands in place of a potency, no number is given. The source made the active and inactive calls. Calls come from the whole dose curve; as a rule, active = well fitted curve in the direction sought with a large enough effect; inconclusive = small, poorly fitted or top-dose-only effect, or another doubt; inactive = no such curve, though single readings can be large; an effect the other way counts as inactive or inconclusive.
How the values were obtained:
[1] = system: Zika virus NS2B-NS3 protease (linked construct); experiment: Primary screen NINDS Rhodamine qHTS for Zika virus inhibitors (AID 1347160); details: purified NS2B-NS3 protease, Rhodamine110 substrate fluorescence; series mostly up to 57.1 µM; note: nearly all actives have a fitted effect of over 55% in size; note: potency is the fitted concentration of half-maximal effect
In short: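 Rhodamine110-peptide cleavage (1.5 µM substrate) by 25 nM linked NS2B-NS3 enzyme at pH 8.0 (Tris, Tween 20), after 15 min RT preincubation with compounds; 15-min fluorescence change normalized to controls and Hill-fitted.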

[2] = system: Zika virus NS2B-NS3 protease (unlinked complex); experiment: Primary screen GU Rhodamine qHTS for Zika virus inhibitors: Unlinked NS2B-NS3 protease assay (AID 1347159); details: Recombinant ZIKV NS2B-NS3 protease, Rhodamine110 substrate fluorescence; series mostly up to 107 µM; note: nearly all actives have a fitted effect of over 60% in size; note: potency is the fitted concentration of half-maximal effect
In short: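 Percent inhibition came from the 15-min rise in Rhodamine110 fluorescence (1.5 microM substrate, ~15% conversion), normalized to no-inhibitor and no-enzyme wells and Hill-fitted. Unlinked protease, 25 nM, pH 8.0 Tris buffer; compounds up to 114 microM, 15-min preincubation.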

[3] = Confirmatory screen NINDS Rhodamine qHTS for Zika virus inhibitors (AID 1347161); details: purified enzyme assay, Rhodamine110 substrate fluorescence, 15 min; series mostly up to 114 µM; note: nearly all actives have a fitted effect of over 60% in size; note: potency is the fitted concentration of half-maximal effect
In short: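 Purified NS2B-NS3 protease with the NS2B hydrophilic domain joined by a flexible linker (25 nM) in 10 mM Tris-HCl pH 8.0, 0.01% Tween 20, preincubated 15 min at RT with compound; Rhodamine110 peptide substrate 1.5 µM; fluorescence change over 15 min; 4-parameter Hill fit.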

[4] = system: Zika virus NS2B-NS3 protease (linked); experiment: 384 well plate NINDS AMC confirmatory qHTS for Zika virus inhibitors (AID 1347163); details: Recombinant NS2B-NS3 protease, Ac-VKTGKR-AMC fluorescence; series mostly up to 100 µM; note: nearly all actives have a fitted effect of over 50% in size; note: potency is the fitted concentration of half-maximal effect
In short: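 Fluorescence at 355/460 nm was read after 25 minutes of cleavage of 30 microM Ac-VKTGKR-AMC at room temperature, in the dark. Before substrate addition, compounds (up to 1 mM final) sat ~15 minutes with 5, 30 or 60 nM linked protease. Signals were normalized to no-enzyme and no-inhibitor wells.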

[5] = system: Zika virus NS2B-NS3 protease (linked construct); experiment: 384 well plate NINDS Rhodamine confirmatory qHTS for Zika virus inhibitors (AID 1347164); details: rhodamine-110 peptide substrate fluorescence; series mostly up to 100 µM;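 note: fluorescence from protease cleavage of Ac-LKRR-rhodamine 110 substrate; nearly all actives have a fitted effect of over 65% in size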; note: potency is the fitted concentration of half-maximal effect
In short: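 Fluorescence at 485/538 nm was measured 25 minutes after adding 10 microM Ac-LKRR-Rd substrate, in the dark at room temperature. The protease (5, 30 or 60 nM final) had been preincubated ~15 minutes with compound; aprotinin as control.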

[6] = Vero cells viability qHTS for Zika virus inhibitors (AID 1347167); details: cytotoxicity counter-screen (Zika); series mostly up to 45.9 µM; note: potency is the fitted concentration of half-maximal effect
In short: (§1)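 qHTS titration; 24-48 h compound exposure, 37 degrees C/5% CO2; DMEM, 4% FBS; CellTiter Glo ATP luminescence.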

[7] = Tertiary RLuc qRT-PCR qHTS assay for Zika virus inhibitors (AID 1347169); details: infected Vero cells, reporter luminescence, 48-72 h; series mostly up to 89.2 µM; note: nearly all actives have a fitted effect of over 55% in size; note: potency is the fitted concentration of half-maximal effect
In short: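 Orthogonal cell-based readout: luminescence measured 1-1.5 hrs after adding live-cell Renilla substrate to Vero cells that had been infected with ZIKV-RLuc (MOI 1-2) post-compound, incubated 48-72 hrs at 37 degrees C.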

[8] = HepG2 cells viability qHTS for Zika virus inhibitors (AID 1347168); details: Zika counter-screen; series mostly up to 45.9 µM; note: potency is the fitted concentration of half-maximal effect
In short: as §1

[9] = qHTS to identify inhibitors of the type 1 interferon - major histocompatibility complex class I in skeletal muscle: primary screen against the NCATS LOPAC collection (AID 1347405); details: iHSKM muscle cells, IFN-b-induced MHC-I HiBiT luminescence, 24 h; series mostly up to 45.9 µM;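 note: human myoblasts with HiBiT tag on endogenous HLA-B stimulated by IFN-beta; lytic HiBiT luminescence reporting HLA-B protein level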
In short: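 First, engineered myoblasts carrying HLA-B-HiBiT were seeded in medium lacking dexamethasone with 4 ng/ml IFN-beta. After 1 hr, compounds were pinned in (top 46 uM final, 7 points). After 24 hrs at 37 C, luminescence was measured following 10 min lysis.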

CN(C1CCc2c(c3ccccc3n2CC(=O)O)C1)S(=O)(=O)c1ccc(F)cc1 (configuration not stated)
Potency [1]: inactive

O=C(Nc1cc(C(F)(F)F)cc(C(F)(F)F)c1)c1cc(Cl)ccc1O
Potency [2]: 2.82 µM (active) | Potency [1]: 7.94 µM (active) | Potency [3]: 7.84 µM (active) | Potency [4]: inactive | Potency [5]: 35.5 µM (active) | Potency [6]: 1.47 µM (active) | Potency [7]: 0.415 µM (active)

CC(C)c1ccccc1Cc1cc(C(=O)Nc2ccc(S(=O)(=O)c3ccccc3C(C)(C)C)cc2)c(O)c(O)c1O
Potency [3]: 90.3 µM (active) | Potency [4]: 2.24 µM (active) | Potency [5]: 1.58 µM (active) | Potency [6]: inactive | Potency [8]: inactive | Potency [7]: inactive

COc1cc(C(=O)NS(=O)(=O)c2ccccc2C)ccc1Cc1cn(C)c2ccc(NC(=O)OC3CCCC3)cc12
Potency [3]: 1.56 µM (active) | Potency [4]: 141 µM (active) | Potency [5]: 28.2 µM (active) | Potency [6]: inactive | Potency [8]: inactive

O=C(c1cncc(Br)c1)N1CCC(N2CCCC2)CC1
Potency [1]: inactive

O=C(O)Cn1nnc(-c2cc(N3CCC(Oc4cc(F)ccc4Br)CC3)no2)n1
Potency [2]: 22.4 µM (active) | Potency [1]: inactive | Potency [3]: 35 µM (active) | Potency [4]: inactive | Potency [5]: 79.4 µM (active) | Potency [7]: 1.17 µM (active)

C#Cc1cccc(Nc2ncnc3cc(OC)c(OCCCCCCC(=O)NO)cc23)c1
Potency [1]: inactive

Cc1cc(N2CCOCC2)cc2[nH]c(-c3c(NC[C@@H](O)c4cccc(Cl)c4)cc[nH]c3=O)nc12
Potency [1]: inactive | Potency [3]: 44 µM (active) | Potency [4]: inactive | Potency [6]: inactive

CCCCCN(CCC12CC3CC(CC(C3)C1)C2)C(=O)NCCCc1ccncc1
Potency [1]: inactive

Cc1cn(-c2cc(NC(=O)c3ccc(C)c(Nc4nccc(-c5cccnc5)n4)c3)cc(C(F)(F)F)c2)cn1
Potency [1]: inactive

Cc1cnc(-c2cnc(NCCNc3ccc(C#N)cn3)nc2-c2ccc(Cl)cc2Cl)[nH]1
Potency [1]: inactive

O=C(O)C1(Cc2cccc(Nc3nccs3)n2)CCC(Oc2cccc(Cl)c2F)CC1 (configuration not stated)
Potency [2]: 6.31 µM (active) | Potency [1]: 4.47 µM (active) | Potency [3]: 3.5 µM (active) | Potency [4]: 3.16 µM (active) | Potency [5]: 14.1 µM (active) | Potency [6]: inactive | Potency [8]: inactive

CCOc1ccccc1OCCNC(C)Cc1ccc(OC)c(S(N)(=O)=O)c1 (configuration not stated)
Potency [1]: inactive

OCc1ccc(-c2ccc(-c3ccc(CO)s3)o2)s1
Potency [1]: inactive

COc1ccc(OC)c(-c2nnc3ccc(-c4ccc(OC)c(O[C@@H]5CCOC5)c4)nn23)c1
Potency [1]: inactive

CCCn1c(=O)c2[nH]c(-c3cnn(Cc4cccc(C(F)(F)F)c4)c3)nc2n(CC)c1=O
Potency [2]: inactive | Potency [1]: inactive

Cn1c2ccccc2c2c3c(c4c5ccccc5n(CCC#N)c4c21)CNC3=O
Potency [1]: inactive

CCS(=O)(=O)c1cccc(-c2cc(C(=O)NC3CCN(C)CC3)c(C)c3[nH]c4ncc(C)cc4c23)c1
Potency [2]: inactive | Potency [1]: inactive | Potency [3]: inactive | Potency [6]: inactive | Potency [8]: 20.8 µM (active)

Cc1cn2c(-c3cn[nH]c3)cnc2c(Nc2ccc(C(=O)N3CCNCC3)cc2F)n1
Potency [1]: inactive

CCOC(=O)C1=C(C)NC2=C(C(=O)CC(C)(C)C2)C1c1ccc(-c2ccccc2)cc1 (configuration not stated)
Potency [2]: inactive | Potency [1]: inactive | Potency [3]: inactive | Potency [4]: inactive | Potency [5]: inactive | Potency [6]: inactive | Potency [8]: inactive

CC[C@@]1(O)C(=O)OCc2c1cc1n(c2=O)Cc2cc3cc(O)ccc3nc2-1
Potency [1]: 20 µM (active)

CC(C)(O)CCc1ccc(OCc2cc(-c3cccc(OC(F)F)c3)c3ncccc3c2)cc1
Potency [1]: inactive

Clc1cccc(-n2nnnc2NCc2ccccc2Oc2ccccn2)c1Cl
Potency [2]: inactive | Potency [1]: inactive

COc1cc(C)c(Sc2cnc(NC(=O)c3ccc(CNC(C)C(C)C)cc3)s2)cc1C(=O)N1CCN(C(C)=O)CC1 (configuration not stated)
Potency [1]: inactive

CCCCOc1c(C(=O)c2c(F)cc(C)cc2F)cnc2n[nH]cc12
Potency [2]: inactive | Potency [1]: inactive

Cc1ccc(CN2CCNCC2)cc1NC(=O)CNc1ccc(F)c(F)c1
Potency [2]: inactive | Potency [1]: inactive

COc1cc2c(cc1-c1c(C)noc1C)ncc1[nH]c(=O)n([C@H](C)c3ccccn3)c12
Potency [2]: inactive | Potency [3]: inactive | Potency [7]: 0.37 µM (active)

CCc1c2c(nc3ccc(O)cc13)-c1cc3c(c(=O)n1C2)COC(=O)[C@]3(O)CC
Potency [2]: inactive | Potency [1]: 10 µM (active) | Potency [3]: inactive | Potency [7]: 0.0658 µM (active)

O=c1c2ccccc2nc2n1CCc1c-2[nH]c2ccccc12
Potency [2]: inactive | Potency [1]: inactive | Potency [3]: 62.2 µM (active) | Potency [4]: inactive | Potency [5]: 56.2 µM (active) | Potency [6]: inactive | outcome [9]: inactive

CCN1CCN(Cc2ccc(-c3cc4c(N[C@H](C)c5ccccc5)ncnc4[nH]3)cc2)CC1
Potency [3]: inactive | Potency [6]: 53.7 µM (active) | Potency [8]: 38 µM (active)

Cc1c(Cn2c(C)nc3c(C(=O)O)cc(N4CCOCC4)cc32)cccc1C(F)(F)F
Potency [1]: inactive

Nc1nccc(Oc2ccc(NC(=O)c3c[nH]cc(-c4ccc(F)cc4)c3=O)cc2F)c1Cl
Potency [1]: inactive

CNC(=O)c1c(F)cccc1Nc1nc(Nc2cc3c(cc2OC)CCN3C(=O)CN(C)C)nc2[nH]ccc12
Potency [2]: inactive | Potency [1]: inactive

O=C(CCCCCCNC(=O)c1cnc(N(c2ccccc2)c2ccccc2)nc1)NO
Potency [1]: inactive

Clc1ccc2ncc(-c3cccc(NC4CNC4)n3)n2c1
Potency [1]: inactive

Cc1ccc(C(=O)Nc2cccc(C(F)(F)F)c2)cc1-c1ccc2nc(NCCN3CCOCC3)ncc2c1
Potency [2]: inactive | Potency [1]: inactive | Potency [3]: inactive | Potency [6]: inactive | Potency [8]: 8.27 µM (active)

CCn1cc(-c2ccnc3[nH]c(-c4cccc(CN(C)C)c4)cc23)c(-c2ccc(NC(=O)N(C)C)cc2)n1
Potency [2]: inactive | Potency [1]: inactive | Potency [3]: inactive | Potency [6]: inactive

CCN(CC)CCCCNc1ncc2cc(-c3cc(OC)cc(OC)c3)c(NC(=O)NC(C)(C)C)nc2n1
Potency [3]: inactive

From PubChem BioAssay (NCATS)
